Test results reported in the supplement of paper PMC12494721.
Where a name gives a salt, the structure may show the parent alone.

These molecules were tested on Clostridium sporogenes DSM 1664 (assay: growth (OD595) fold change vs plate DMSO controls (fold change (ratio)); higher = more growth). Conditions: incubation time: 27 h, anaerobic, 37 °C.
Outline: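 The measure reported is growth, taken as fold change against the median of DMSO controls on the same plate. Anaerobic mGAM cultures in 96-well plates (27 h, 37 °C) were read at 595 nm, blank-subtracted, corrected for compound background using 20 µM compound solutions in water, and multiplied by a calibration factor of 5 to give OD. Any fold change above 1.5 became NA, and 2 biological replicates were averaged.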

| SMILES | growth |
| --- | --- |
| Nc1nc(CC(=O)Nc2ccc(CCNC[C@H](O)c3ccccc3)cc2)cs1 [Mirabegron] (20 µM) | 1.09 |
| CS(=O)(=O)OCCCCOS(C)(=O)=O [Busulfan] (20 µM) | 0.951 |
| CCN(CC)CCOC(=O)C(Cc1cccc2ccccc12)CC1CCCO1 (stereo unspecified) [Nafronyl oxalate] (20 µM) | 0.946 |
| C[C@H]1O[C@@H](O[C@H]2[C@@H](O)C[C@H](O[C@H]3[C@@H](O)C[C@H](O[C@H]4CC[C@@]5(C)[C@H](CC[C@@H]6[C@@H]5C[C@@H](O)[C@]5(C)[C@@H](C7=CC(=O)OC7)CC[C@]65O)C4)O[C@@H]3C)O[C@@H]2C)C[C@H](O)[C@@H]1O [Digoxin] (20 µM) | 1.14 |
| COc1cc(N)c(Cl)cc1C(=O)NC1CCN(CCCOc2ccc(F)cc2)CC1OC (stereo unspecified) [Cisapride] (20 µM) | 0.913 |
| O=C(O[C@@H]1C[C@@H]2C[C@H]3C[C@H](C1)N2CC3=O)c1c[nH]c2ccccc12 [Dolasetron mesilate] (20 µM) | 0.968 |
| Cc1oncc1C(=O)Nc1ccc(C(F)(F)F)cc1 [Leflunomide] (20 µM) | 1.13 |
| CC(C)Cn1cnc2c(N)nc3ccccc3c21 [Imiquimod] (20 µM) | 1.1 |
| Clc1ccc2c(c1)C(N1CCNCC1)=Nc1ccccc1O2 [Amoxapine] (20 µM) | 1.21 |
| CCCCCN(C)CCC(O)(P(=O)(O)O)P(=O)(O)O [Ibandronate sodium] (20 µM) | 1.07 |
| CN1CCc2c(c3ccccc3n2Cc2ccccc2)C1 [Mebhydroline 1,5-naphtalenedisulfonate] (20 µM) | 0.931 |
